In the assay the target is Genome polyprotein (Poliovirus type 1 (strain Mahoney)) (UniProt P03300). Kind of assay: poliovirus RdRp elongation inhibitors, primary screen, biochemical, fluorescence polarization, total intensity (AID 588519). On z-score: compound at 16.7 µg/mL. To be noted: poliovirus polymerase elongation, stronger effect = lower value; for % elongation: compound at 16.7 µg/mL; for z-score: measured here: FP z-score.
Setting [1] is: measured here: total intensity read-out.

Among all 150,000 compounds or so, about 1,000 (0.67%) were called active. The sample holds actives, similar compounds and a random draw of the others, so the mix is not that of the screen. No stated cut-off is given here; in the data, active means % elongation below about 90%; inactive means the rest, inconclusive results apart.

Genome polyprotein (Poliovirus type 1 (strain Mahoney)), sequence (P03300 1749-2209 limits assumed): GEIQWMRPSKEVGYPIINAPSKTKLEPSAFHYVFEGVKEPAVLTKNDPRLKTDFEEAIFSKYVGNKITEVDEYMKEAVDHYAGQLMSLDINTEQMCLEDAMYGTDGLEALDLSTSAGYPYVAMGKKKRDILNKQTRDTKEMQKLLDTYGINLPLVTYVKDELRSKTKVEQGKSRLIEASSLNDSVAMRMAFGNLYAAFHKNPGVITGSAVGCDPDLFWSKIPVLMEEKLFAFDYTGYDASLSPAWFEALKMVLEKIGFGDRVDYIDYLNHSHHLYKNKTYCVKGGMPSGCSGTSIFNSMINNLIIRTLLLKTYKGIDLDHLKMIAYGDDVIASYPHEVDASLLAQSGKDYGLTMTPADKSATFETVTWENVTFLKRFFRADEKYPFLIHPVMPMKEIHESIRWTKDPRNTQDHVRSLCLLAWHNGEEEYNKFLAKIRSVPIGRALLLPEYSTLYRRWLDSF

Turning to `CCn1c(=O)c(=O)n(CC)c2cc(N3CCCCC3)c(NC(=O)c3ccc(Cl)cc3)cc21`, the % elongation was 90% (active) and the z-score is -4.3. Also, the % elongation under setting [1] was determined as 85%.
The like results for `CC(NC(=O)C1CCCN1C(=O)c1cccs1)c1ccc(-n2ccnc2)cc1` (configuration not stated) were, in that order, 100% (inactive), -0.2 and 104%.
The like results for `O=c1ccc(-c2ccc(S(=O)(=O)N3CCc4ccccc43)o2)n[nH]1` were, in that order, 102% (inactive), 0.6 and 108%.
The like results for `NS(=O)(=O)c1ccc(N=Cc2c(O)n(Cc3ccc4c(c3)OCO4)c(=O)c3ccccc23)cc1` were, in that order, 100% (inactive), 0 and 105%.
Regarding `CCOC(=O)C(N)Cc1c[nH]c2ccccc12` (configuration not stated), the % elongation was 100% (inactive) and the z-score was -0.3. Moreover, under setting [1], the % elongation is 101%.
In the case of `CCOC(=O)c1cnc2c(C)c(C)ccc2c1NCCCN(C)C`, the % elongation is 69% (active) and the z-score is -5. Further, under setting [1], the % elongation stood at 53%.
As to `CCC1CN2CCC34c5ccccc5NC3C(C)C1CC24` (configuration not stated), the % elongation is 101% (inactive) and the z-score came to 0.3. Under setting [1], the % elongation was determined as 104%.
The like results for `C=CCSc1nnc(NC(=O)CSc2nc(C)cc(=O)[nH]2)s1` were, in that order, 88% (active), -4 and 65%.
The matching figures for `CCOc1ccccc1N(CC(=O)NC)S(C)(=O)=O`: 102% (inactive), 0.4 and 103%.
The matching figures for `Cc1ccc2nc(C)cc(Nc3ccccc3)c2c1`: 101% (inactive), -0.1 and 105%.
Turning to `CCc1nc(NCc2ccccc2)c(C#N)c2c1COC(C)(C)C2`, the % elongation is 107% (inactive) and the z-score amounted to 0.4. In addition, the % elongation under setting [1] was 112%.
The like results for `O=C(COC(=O)C1CCC(=O)N1)Nc1nc(-c2ccccc2)cs1` (configuration not stated) were, in that order, 101% (inactive), -0.2 and 104%.
The matching figures for `CCN(CC)S(=O)(=O)c1cc(C(=O)N2CCN(Cc3ccc4c(c3)OCO4)CC2)ccc1Cl`: 109% (inactive), 0.8 and 109%.
As for `Cc1cc(C)c2nc(-c3ccco3)cc(C(=O)O)c2c1`, the % elongation was 96% (inactive) and the z-score worked out at -1.9. Also, the % elongation under setting [1] worked out at 93%.
The matching figures for `COc1nc(NCCO)nc(Nc2ccc(I)cc2C)n1`: 99% (inactive), -1.2 and 94%.
Consider `COc1ccc(C(C#N)OC(C)=O)c(OCc2ccccc2)c1OC` (configuration not stated), for which the % elongation is 105% (inactive) and the z-score was 0.2. The % elongation under setting [1] was determined as 102%.
The like results for `CCn1c2ccccc2c2cc(P(=S)(OC)OC)ccc21` were, in that order, 81% (active), -2.3 and 86%.
The like results for `CN(C)/C=N/N=C(\Cc1nc2ccccc2[nH]1)c1ccccc1` were, in that order, 102% (inactive), 0.2 and 106%.
With `C=CCN1CCN(C(c2ccc(C)cc2)c2nnnn2C2CCCC2)CC1` (configuration not stated), the % elongation was 103% (inactive) and the z-score came out at 0.4. The % elongation under setting [1] worked out at 102%.
The matching figures for `COc1ccccc1NC(=O)Nc1cc(C(C)(C)C)nn1-c1ccccc1`: 105% (inactive), 0.5 and 102%.
The like results for `Fc1ccc(NC(=S)N2CCN=C2Nc2ccc(F)cc2)cc1` were, in that order, 87% (active), -5.7 and 82%.
In the case of `O=C(O)CCCN1C(=O)c2ccccc2Sc2ncccc21`, the % elongation is 101% (inactive) and the z-score is -0.2. Besides, the % elongation under setting [1] worked out at 105%.
The matching figures for `CCn1c(=O)c(=O)n(CC)c2cc(N3CCCCC3)c(NC(=O)c3ccccc3)cc21`: 101% (inactive), 0.2 and 102%.
The matching figures for `Cc1ccc(CSc2oc(-c3cccs3)nc2S(=O)(=O)c2ccc(C)cc2)cc1`: 108% (inactive), 0.8 and 109%.
The like results for `NC(=O)c1cccc(N2C(=O)c3ccccc3C2=O)c1` were, in that order, 105% (inactive), 0.2 and 102%.
Take `O=C(O)CN1C(=O)/C(=C2/OC(=O)c3ccccc32)SC1=S`: the % elongation was 101% (inactive) and the z-score was determined as -0.1. The % elongation under setting [1] turned out to be 99%.
In the case of `CCOC(=O)c1cnc2c(C)cc(C)cc2c1Nc1ccc(N2CCOCC2)cc1`, the % elongation is 107% (inactive) and the z-score is 0.5. Moreover, under setting [1], the % elongation amounted to 110%.
The like results for `CC(C)n1c(-c2ccncc2)n[nH]c1=S` were, in that order, 102% (inactive), 0.7 and 103%.
The matching figures for `CCOC(=O)c1sc(NC(=O)/C=C/c2ccc(Cl)cc2)cc1C`: 102% (inactive), 0.3 and 106%.
The like results for `Cc1cc(=O)[nH]c(SC(C)C(=O)NC2CCCCC2)n1` (configuration not stated) were, in that order, 99% (inactive), -0.4 and 103%.
For the compound `Cc1ccc2nc(-c3ccccn3)cc(C(=O)O)c2c1`, the % elongation was 103% (inactive) and the z-score is 0.8. The % elongation under setting [1] worked out at 100%.
The matching figures for `Cc1ccc2nc(CSc3nnc(-c4ccccc4)o3)cc(=O)n2c1`: 99% (inactive), -0.7 and 92%.
The matching figures for `CCOC(=O)C(C(=O)c1ccccc1)C1(O)C(=O)c2ccccc2C1=O` (configuration not stated): 46% (active), -6.9 and 56%.
The matching figures for `CCOC(=O)c1c(NC(=O)c2cc(-c3ccc(Cl)cc3)on2)sc2c1CCCC2`: 84% (active), -3 and 85%.
Consider `CCOC(=O)c1c(NC2=CC(=O)CCC2)sc2c1CCCCC2`, for which the % elongation is 107% (inactive) and the z-score was 0.6. Further, the % elongation under setting [1] was 112%.
`NS(=O)(=O)c1ccc(CCN(Cc2nc3ccsc3c(=O)[nH]2)Cc2nc3ccsc3c(=O)[nH]2)cc1`: the % elongation is 111% (inactive) and the z-score came to 1.1. In addition, the % elongation under setting [1] was 110%.
The matching figures for `CCOc1ccc(-c2ccc(NS(=O)(=O)c3ccccc3)cc2)nn1`: 102% (inactive), 0.9 and 104%.
The matching figures for `CCCN(Cc1nc2cc(Cl)ccc2c(=O)[nH]1)C(=S)NC`: 99% (inactive), -0.3 and 99%.
In the case of `O=C(Nc1ccccc1I)C1CCCO1` (configuration not stated), the % elongation was 101% (inactive) and the z-score stood at 0.2. Also, the % elongation under setting [1] turned out to be 100%.

For the origin of these results see PubChem BioAssay AID588519 (ICCB-Longwood Screening Facility, Harvard Medical School, 2011).
